In PubChem BioAssay AID1159580 (chemical genetic matrix, 2015):
Out of some 5,500 compounds screened, about 2,000 (36%) were called active. About 18% were inconclusive and are not listed. No stated cut-off is given here; in the data, active means normalized growth mostly below about 0.91 (no sharp cut-off); inconclusive means no clear call, values can overlap the other calls; inactive means mostly above about 0.92. This is one part of the list.

Assay: chemical genetic growth profiling, strain panel (AID 1159580);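 further: tested at 20 µM; growth read once vehicle control cultures reached saturation at 30 °C; 1 = growth at the plate median or of vehicle wells; lower values mean less growth of the strain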
Settings: growth OD

Measured: normalized growth

CC(=C(CCOP(=O)(O)O)SC(=O)c1ccccc1)N(C=O)Cc1cnc(C)nc1N
inactive: S. cerevisiae deletion strains, locus YAL013W, strain DEP1, hits give low values 1.01 | S. cerevisiae deletion strains, locus YBR021W, strain FUR4, hits give low values 1.01 | S. cerevisiae deletion strains, locus YBR229C, strain ROT2, hits give low values 1.01 | S. cerevisiae deletion strains, locus YCL029C, strain bik1, hits give low values 1 | S. cerevisiae deletion strains, locus YDL035C, strain GPR1, hits give low values 1.02 | S. cerevisiae deletion strains, locus YDL074C, strain BRE1, hits give low values 1.01 | S. cerevisiae deletion strains, locus YDL101C, strain DUN1, hits give low values 1.01 | S. cerevisiae deletion strains, locus YDL134C, strain PPH21, hits give low values 1.02 | S. cerevisiae deletion strains, locus YDL185W, strain tfp1, hits give low values 1.01 | S. cerevisiae deletion strains, locus YDL192W, strain arf1, hits give low values 1.01 | S. cerevisiae deletion strains, locus YDR101C, strain arx1, hits give low values 1 | S. cerevisiae deletion strains, locus YDR150W, strain NUM1, hits give low values 1.01 | S. cerevisiae deletion strains, locus YDR162C, strain NBP2, hits give low values 1.01 | S. cerevisiae deletion strains, locus YDR318W, strain mcm21, hits give low values 1.02 | S. cerevisiae deletion strains, locus YDR388W, hits give low values 1.01 | S. cerevisiae deletion strains, locus YDR502C, strain sam2, hits give low values 1.01 | S. cerevisiae deletion strains, locus YEL061C, strain CIN8, hits give low values 1.01 | S. cerevisiae deletion strains, locus YER110C, hits give low values 1.02 | S. cerevisiae deletion strains, locus YER155C, strain BEM2, hits give low values 1.01 | S. cerevisiae deletion strains, locus YER167W, strain BCK2, hits give low values 1.01 | S. cerevisiae deletion strains, locus YGL078C, strain dbp3, hits give low values 1.02 | S. cerevisiae deletion strains, locus YGL086W, strain mad1, hits give low values 1.01 | S. cerevisiae deletion strains, locus YGL248W, strain PDE1, hits give low values 1 | S. cerevisiae deletion strains, locus YGR135W, strain pre9, hits give low values 1.02 | S. cerevisiae deletion strains, locus YGR229C, strain SMI1, hits give low values 1.02 | S. cerevisiae deletion strains, locus YGR252W, strain gcn5, hits give low values 1 | S. cerevisiae deletion strains, locus YHR030C, strain SLT2, hits give low values 1.01 | S. cerevisiae deletion strains, locus YHR079C, strain IRE1 (second series), hits give low values 1.01 | S. cerevisiae deletion strains, locus YHR094C, strain hxt1, hits give low values 1.01 | S. cerevisiae deletion strains, locus YHR129C, strain ARP1, hits give low values 1 | S. cerevisiae deletion strains, locus YHR200W, strain rpn10, hits give low values 1.01 | S. cerevisiae deletion strains, locus YIL066C, strain RNR3, hits give low values 1.02 | S. cerevisiae deletion strains, locus YIL073C, strain SPO22, hits give low values 1.05 | S. cerevisiae deletion strains, locus YIL125W, strain kgd1, hits give low values 1.01 | S. cerevisiae deletion strains, locus YIR030C, strain dcg1, hits give low values 1.02 | S. cerevisiae deletion strains, locus YJL095W, strain BCK1, hits give low values 1.01 | S. cerevisiae deletion strains, locus YJL134W, strain LCB3, hits give low values 1.01 | S. cerevisiae deletion strains, locus YJL168C, strain set2, hits give low values 1.01 | S. cerevisiae deletion strains, locus YJL187C, strain SWE1 (second series), hits give low values 1.01 | S. cerevisiae deletion strains, locus YJR043C, strain POL32, hits give low values 1.01 | S. cerevisiae deletion strains, locus YJR075W, strain HOC1, hits give low values 1.01 | S. cerevisiae deletion strains, locus YKL009W, strain mrt4, hits give low values 1.01 | S. cerevisiae deletion strains, locus YKL068W, hits give low values 1.02 | S. cerevisiae deletion strains, locus YKL085W, strain MDH1 (second series), hits give low values 1.01 | S. cerevisiae deletion strains, locus YKL085W, strain MDH1, hits give low values 1.01 | S. cerevisiae deletion strains, locus YKL190W, strain CNB1, hits give low values 1.01 | S. cerevisiae deletion strains, locus YKR001C, strain vps1, hits give low values 1.01 | S. cerevisiae deletion strains, locus YLR039C, strain RIC1, hits give low values 1.02 | S. cerevisiae deletion strains, locus YLR058C, strain SHM2, hits give low values 1.02 | S. cerevisiae deletion strains, locus YLR102C, strain apc9, hits give low values 1.01 | S. cerevisiae deletion strains, locus YLR262C, strain YPT6, hits give low values 0.991 | S. cerevisiae deletion strains, locus YLR268W, strain sec22, hits give low values 1 | S. cerevisiae deletion strains, locus YLR330W, strain CHS5, hits give low values 1.01 | S. cerevisiae deletion strains, locus YLR342W, strain FKS1 (second series), hits give low values 1 | S. cerevisiae deletion strains, locus YLR371W, strain rom2, hits give low values 1.02 | S. cerevisiae deletion strains, locus YLR418C, strain cdc73, hits give low values 1.02 | S. cerevisiae deletion strains, locus YML016C, strain PPZ1, hits give low values 1.01 | S. cerevisiae deletion strains, locus YML032C, strain rad52, hits give low values 1.01 | S. cerevisiae deletion strains, locus YML124C, strain tub3, hits give low values 1.01 | S. cerevisiae deletion strains, locus YMR078C, strain ctf18, hits give low values 1.01 | S. cerevisiae deletion strains, locus YMR223W, strain ubp8, hits give low values 1.02 | S. cerevisiae deletion strains, locus YMR263W, strain SAP30, hits give low values 1.01 | S. cerevisiae deletion strains, locus YMR307W, strain GAS1, hits give low values 1.03 | S. cerevisiae deletion strains, locus YNL067W, strain RPL9B, hits give low values 1.01 | S. cerevisiae deletion strains, locus YNL128W, strain TEP1, hits give low values 1.02 | S. cerevisiae deletion strains, locus YNL233W, strain BNI4, hits give low values 1.03 | S. cerevisiae deletion strains, locus YNL250W, strain rad50, hits give low values 1.01 | S. cerevisiae deletion strains, locus YNL271C, strain bni1, hits give low values 1.02 | S. cerevisiae deletion strains, locus YNL298W, strain CLA4, hits give low values 1.01 | S. cerevisiae deletion strains, locus YNL307C, strain MCK1, hits give low values 1.02 | S. cerevisiae deletion strains, locus YNL322C, strain KRE1, hits give low values 1.01 | S. cerevisiae deletion strains, locus YNR052C, strain pop2, hits give low values 1.02 | S. cerevisiae deletion strains, locus YOL006C, strain TOP1, hits give low values 1.01 | S. cerevisiae deletion strains, locus YOL012C, strain htz1 1.14 | S. cerevisiae deletion strains, locus YOL147C, strain pex11, hits give low values 1.02 | S. cerevisiae deletion strains, locus YOR061W, strain CKA2, hits give low values 1.01 | S. cerevisiae deletion strains, locus YOR069W, strain VPS5, hits give low values 1.01 | S. cerevisiae deletion strains, locus YOR136W, strain idh2, hits give low values 1.02 | S. cerevisiae deletion strains, locus YOR144C, strain elg1, hits give low values 1.01 | S. cerevisiae deletion strains, locus YOR184W, strain ser1, hits give low values 1.02 | S. cerevisiae deletion strains, locus YOR316C, strain cot1, hits give low values 1.01 | S. cerevisiae deletion strains, locus YPL055C, strain LGE1, hits give low values 1.01 | S. cerevisiae deletion strains, locus YPR119W, strain clb2, hits give low values 1 | S. cerevisiae deletion strains, locus YPR141C, strain kar3, hits give low values 1.02 | S. cerevisiae deletion strains, locus YPR163C, strain tif3, hits give low values 1.01 | S. cerevisiae deletion strains, locus YPR167C, strain met16, hits give low values 1.01 | S. cerevisiae deletion strains, strain wtn01, hits give low values 1.01 | S. cerevisiae strains, strain wild type, hits give low values 1.01
